# Test results published in PubChem BioAssay (Tox21).
# Values without a mark were called inactive. Records with an inconclusive call do not appear. Entries that show only a call come without a potency. Calls of active or inactive are those of the source. Unless noted, calls come from the whole dose curve; as a rule, active = well fitted curve in the direction sought with a large enough effect in the repeat runs; inconclusive = weak or mixed curves; inactive = no such curve, though single readings can be large; an effect the other way counts as inactive or inconclusive.
# What was measured:
# [1] = target: Thyrotropin receptor (Homo sapiens) (UniProt P16473); assay: qHTS assay to identify small molecule agonists of the thyroid stimulating hormone receptor (TSHR) signaling pathway (AID 1224843; calls by dose curve; note: nearly all actives have a fitted effect of over 45% in size)
# Chain of Thyrotropin receptor (Homo sapiens) (P16473 whole entry, looked up): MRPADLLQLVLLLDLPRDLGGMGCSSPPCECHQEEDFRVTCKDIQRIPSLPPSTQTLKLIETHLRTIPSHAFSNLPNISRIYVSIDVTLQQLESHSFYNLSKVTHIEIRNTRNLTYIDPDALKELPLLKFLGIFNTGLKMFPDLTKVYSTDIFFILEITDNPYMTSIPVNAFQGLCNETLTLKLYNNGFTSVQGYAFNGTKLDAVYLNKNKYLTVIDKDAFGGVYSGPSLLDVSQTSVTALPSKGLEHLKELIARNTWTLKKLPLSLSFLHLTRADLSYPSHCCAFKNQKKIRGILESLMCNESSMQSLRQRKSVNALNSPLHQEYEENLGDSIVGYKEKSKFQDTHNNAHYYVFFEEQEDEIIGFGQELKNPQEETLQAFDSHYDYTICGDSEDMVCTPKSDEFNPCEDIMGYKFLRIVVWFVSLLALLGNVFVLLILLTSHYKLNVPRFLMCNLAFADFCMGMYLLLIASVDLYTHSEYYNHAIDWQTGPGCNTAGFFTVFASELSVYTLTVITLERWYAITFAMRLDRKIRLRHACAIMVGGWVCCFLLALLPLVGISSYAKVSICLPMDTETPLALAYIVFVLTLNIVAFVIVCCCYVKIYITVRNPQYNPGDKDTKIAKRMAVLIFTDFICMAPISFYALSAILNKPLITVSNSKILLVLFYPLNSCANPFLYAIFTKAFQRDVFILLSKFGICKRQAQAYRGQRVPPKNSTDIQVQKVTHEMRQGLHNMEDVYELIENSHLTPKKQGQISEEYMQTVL
# In short: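 Agonist activity read as cAMP rise via d2/cryptate HTRF competition, 1 h room-temperature detection, in HEK293 cells expressing TSHR. Fifteen-point titrations, each run in triplicate, with a 30 min room-temperature incubation beforehand.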
# [2] = qHTS assay to identify small molecule agonists of H2AX (AID 1224845; active = well fitted activation curve with a large enough effect in the signal ratio in the repeat runs, not every such curve was filed as active; the % refers to the signal ratio)
# In short: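 Phospho-H2AX Ser139 measured by HTRF (ex 320 nm; em 665 and 620 nm) after 24 hr antibody incubation. Compounds, 15 concentrations, 0.76% DMSO, were applied to CHO-K1 cells for 3hr at 37C before lysis.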
# [3] = qHTS assay to identify small molecule agonists of the hypoxia (HIF-1) signaling pathway (AID 1224846; active = well fitted activation curve with a large enough effect in the signal ratio in the repeat runs, not every such curve was filed as active; the % refers to the signal ratio)
# In short: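 Compounds added to ME-180 cells carrying hypoxia-response-element beta-lactamase reporter (0.5% dialyzed FBS, 5 h preplating), 17 h at 37C; agonist activity detected by CCF4-AM B/G FRET read-out.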
# [4] = qHTS assay to identify small molecule agonists of H2AX - cell viability counter screen (AID 1224847; calls by dose curve; note: nearly all actives have a fitted effect of over 30% in size; note: potency is the fitted concentration of half-maximal effect; for activity change, negative = cytotoxicity: top concentration of the series differs between compounds)
# In short: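 Quantitative HTS viability measurement: CHO-K1 wild-type cells in serum (10% FBS) medium, short 3 hr drug exposure at 37C with 0.76% DMSO, CellTiter-Glo luminescent detection.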
# [5] = qHTS RealTime-Glo MT Cell Viability Assay in HepG2 cells - 24 hour (AID 1224867); note: nearly all actives have a fitted effect of over 50% in size
# In short: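 Cell number in HepG2 cultures estimated from NanoLuc luminescence generated by metabolic reduction of a prosubstrate by living cells. The homogeneous, nonlytic format allowed repeated reads at 0, 8, 16, 24, 32 and 40 h of compound exposure.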
# [6] = qHTS RealTime-Glo MT Cell Viability Assay in HEK293 cells - 32 hour (AID 1224868); note: nearly all actives have a fitted effect of over 50% in size; note: potency is the fitted concentration of half-maximal effect; for activity change, negative = cytotoxic: top concentration of the series differs between compounds
# In short: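 Homogeneous bioluminescent viability format in HEK293 cells (600 cells/well). Following 5 h at 37 C/5% CO2, 23 nL compound was pintooled; the signal was measured repeatedly during 40 h incubation.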
# [7] = A CellTox Green Cytotoxicity Assay to monitor cytotoxicity in HEK293 cells - 0 hour (AID 1224869); note: nearly all actives have a fitted effect of over 50% in size
# In short: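 Fluorescence from a DNA-binding dye excluded by viable cells was measured repeatedly in the same HEK293 wells (600 cells/well) during continuous compound exposure at 37 C. Each assay gives one read point: 0, 8, 16, 24, 32 or 40 h.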
# [8] = qHTS assay to identify small molecule antagonists of the estrogen related receptor (ERR) signaling pathway from Tox21 library (AID 1224848); note: nearly all actives have a fitted effect of over 50% in size; note: potency is the fitted concentration of half-maximal effect
# In short: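 Luciferase luminescence (ONE-Glo, 30 min room temperature) was the read-out. Cells of the NTP-supplied ERR line, 2,000 per well, were given 6 h at 37 C before compound addition in DMSO and 18 h exposure at 37 C.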
# [9] = qHTS assay to identify small molecule agonists of the estrogen related receptor (ERR) signaling pathway from Tox21 library (AID 1224849; calls by dose curve; note: nearly all actives have a fitted effect of over 15% in size); conditions: ERR reporter cell line, ONE-Glo luciferase, 18 h; at 92.4 µM (top of the series) unless noted
# In short: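 Luminescent agonist read-out (One-Glo, 30-minute room-temperature incubation) following 18-hour compound treatment at 37 C of the ERR cell line, which had been plated 6 hours before dosing.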
# [10] = qHTS assay to identify small molecule agonists of the hypoxia (HIF-1) signaling pathway - cell viability counter screen (AID 1224844; calls by dose curve; note: nearly all actives have a fitted effect of over 50% in size)
# In short: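 Cytotoxicity measured by CellTiter-Glo ATP luminescence in the wells also read for beta-lactamase signal. Cells were HRE-bla ME-180 (2,000/well, 0.5% dialyzed FBS), exposed to compounds for 17 h at 37C.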
structure (smiles),measurement,setting,value
CCCC(C)CO (stereo not drawn),outcome,[1],inactive
same,outcome,[2],inactive
same,outcome,[3],inactive
same,Potency,[4],inactive
same,outcome,[5],inactive
same,Potency,[6],inactive
same,Potency,[7],inactive
c1cc(CN2CCCCC2)cc(OCCCNc2nc3ccccc3s2)c1,outcome,[1],inactive
same,outcome,[2],inactive
same,outcome,[3],inactive
same,Potency,[8],23.7 µM (active)
same,"activity change, positive = activation",[9],-31.8% [at 42.5 µM]
same,Potency,[6],9.52 µM (active)
same,Potency,[7],inactive
C1=C\CC/C=C\CC/C=C\CC/1,Potency,[10],inactive
same,outcome,[2],inactive
same,outcome,[3],inactive
same,Potency,[4],inactive
same,Potency,[8],inactive
same,"activity change, positive = activation",[9],2.93%
same,outcome,[5],inactive
same,Potency,[6],inactive
same,Potency,[7],inactive
C=C(C)C(=O)OCCCCCCCCCCCCCCCCCC,activation,[1],-1.44% [at 19 µM]
same,activation (H2AX phosphorylation),[2],0.951% [at 31.6 µM]
same,activation,[3],-0.144% [at 15.8 µM]
same,"activity change, negative = cytotoxicity",[4],1.51% [at 31.6 µM]
same,"activity change, negative = cytotoxicity",[5],4.54% [at 15.8 µM]
same,"activity change, negative = cytotoxic",[6],4.26% [at 15.8 µM]
same,cytotoxicity,[7],2.77% [at 15.8 µM]
O=C(CCOCCOCCOCCOCCC(=O)Nc1c(I)cc(I)c(C(=O)O)c1I)Nc1c(I)cc(I)c(C(=O)O)c1I,outcome,[1],inactive
same,outcome,[2],inactive
same,outcome,[3],inactive
same,Potency,[4],inactive
same,Potency,[6],inactive
COC(=O)C1=C(C)NC(C)=C(C(=O)OCC(C)=O)C1c1ccccc1[N+](=O)[O-] (stereo not drawn),Potency,[10],inactive
same,outcome,[2],inactive
same,outcome,[3],inactive
same,Potency,[4],inactive
same,Potency,[8],inactive
same,"activity change, positive = activation",[9],-8.69% [at 42.5 µM]
same,outcome,[5],inactive
same,Potency,[6],inactive
same,Potency,[7],inactive
CCc1cc(S(=O)(=O)O)c2cc(C(C)C)cccc1-2,outcome,[1],inactive
same,outcome,[3],inactive
same,Potency,[4],inactive
same,Potency,[6],inactive
same,Potency,[7],inactive
C=CC(=O)N1CCOCC1,Potency,[10],inactive
same,outcome,[2],inactive
same,outcome,[3],inactive
same,Potency,[4],inactive
same,Potency,[8],inactive
same,"activity change, positive = activation",[9],4.07%
same,outcome,[5],inactive
same,Potency,[6],inactive
Cc1cc(C)c(NC(=O)CN(CC(=O)O)CC(=O)O)c(C)c1Br,Potency,[10],inactive
same,outcome,[2],inactive
same,outcome,[3],inactive
same,Potency,[4],inactive
same,outcome,[5],inactive
same,Potency,[6],inactive
same,Potency,[7],inactive
NC(=O)Nc1nc2ccccc2[nH]1,Potency,[10],inactive
same,outcome,[2],inactive
same,outcome,[3],inactive
same,outcome,[5],inactive
same,Potency,[6],inactive
C#CC(O)C(CC)CCCC (stereo not drawn),Potency,[10],inactive
same,outcome,[2],inactive
same,outcome,[3],inactive
same,outcome,[5],inactive
same,Potency,[6],inactive
same,Potency,[7],inactive
C/C=C1\C(=O)C[C@H]2[C@@H]3CCC4=CC(=O)CC[C@]4(C)[C@H]3CC[C@]12C,Potency,[10],inactive
same,outcome,[2],inactive
same,outcome,[3],inactive
same,Potency,[4],55.5 µM (active)
same,outcome,[5],inactive
same,Potency,[6],21.4 µM (active)
same,Potency,[7],inactive
CC1=CCC2C(C1)C2(C)C (stereo not drawn),Potency,[10],inactive
same,outcome,[2],inactive
same,outcome,[3],inactive
same,Potency,[4],inactive
same,Potency,[6],inactive
same,Potency,[7],inactive
NC(=O)CCCCC1CCSS1 (stereo not drawn),Potency,[10],inactive
same,outcome,[2],inactive
same,outcome,[3],inactive
same,Potency,[4],inactive
same,outcome,[5],inactive
same,Potency,[6],inactive
[O-][N+](=Nc1ccccc1)c1ccccc1,Potency,[10],inactive
same,outcome,[2],inactive
same,outcome,[3],inactive
same,Potency,[4],inactive
same,Potency,[6],inactive
same,Potency,[7],inactive
CC/C=C\C#N,Potency,[10],inactive
same,outcome,[2],inactive
same,outcome,[3],inactive
same,outcome,[5],inactive
same,Potency,[6],inactive
O=c1[nH]c(=O)n([C@H]2O[C@H](CO)[C@@H](O)[C@@H]2O)cc1/C=C\Br,Potency,[10],inactive
same,outcome,[2],inactive
same,outcome,[3],inactive
same,Potency,[4],inactive
same,outcome,[5],inactive
same,Potency,[6],inactive
same,Potency,[7],inactive
CCCCCCCCCCCl,Potency,[10],inactive
same,outcome,[2],inactive
same,outcome,[3],inactive
same,Potency,[8],inactive
same,"activity change, positive = activation",[9],0.564%
same,Potency,[6],inactive
same,Potency,[7],inactive
OCC(CO)(CO)COCC(CO)(CO)CO,Potency,[10],inactive
same,outcome,[2],inactive
same,outcome,[3],inactive
same,Potency,[4],inactive
same,outcome,[5],inactive
same,Potency,[6],inactive
same,Potency,[7],inactive
OCCCCCCO,Potency,[10],inactive
same,outcome,[2],inactive
same,outcome,[3],inactive
same,outcome,[5],inactive
same,Potency,[6],inactive
CC(C)c1cccc(C(C)C)c1N,Potency,[10],inactive
same,outcome,[2],inactive
same,outcome,[3],inactive
same,Potency,[8],inactive
same,"activity change, positive = activation",[9],0.341%
same,outcome,[5],inactive
same,Potency,[6],inactive
same,Potency,[7],inactive
C=C(C)[C@H]1CC=C(C)CC1,Potency,[10],inactive
same,outcome,[2],inactive
same,outcome,[3],inactive
same,Potency,[4],inactive
same,outcome,[5],inactive
same,Potency,[6],inactive
same,Potency,[7],inactive
CC(C)=CCC/C(C)=C/C(=O)O,Potency,[10],inactive
same,outcome,[2],inactive
same,outcome,[3],inactive
same,Potency,[4],inactive
same,outcome,[5],inactive
same,Potency,[6],inactive
CC(O)CN(CCCN(C)C)CCCN(C)C (stereo not drawn),Potency,[10],inactive
same,outcome,[2],inactive
same,outcome,[3],inactive
same,Potency,[4],inactive
same,outcome,[5],inactive
same,Potency,[6],inactive
same,Potency,[7],inactive
COc1cc(CCC(C)=O)ccc1O,Potency,[10],inactive
same,outcome,[2],inactive
same,outcome,[3],inactive
same,Potency,[8],inactive
same,"activity change, positive = activation",[9],3.47%
same,outcome,[5],inactive
same,Potency,[6],inactive
same,Potency,[7],inactive
CC(CCO)CCCC(C)(C)O (stereo not drawn),Potency,[10],inactive
same,outcome,[2],inactive
same,outcome,[3],inactive
same,Potency,[4],inactive
same,outcome,[5],inactive
same,Potency,[6],inactive
